Experimental findings from PubChem BioAssay (Tox21) are described below.

The structures appear in SMILES notation. Inconclusive results are not listed. Calls of active or inactive are those of the source. Unless noted, calls follow the shape of the dose curve; as a rule, active = well fitted curve in the direction sought with a large enough effect in the repeat runs; inconclusive = weak or mixed curves; inactive = no such curve, though single readings can be large; an effect the other way counts as inactive or inconclusive.

Assay [1] addresses Estrogen receptor beta (Homo sapiens) (UniProt Q92731). Description: qHTS assay to identify small molecule antagonists of the estrogen receptor beta (ER-beta) signaling pathway (AID 1259378; active = well fitted inhibition curve with a large enough effect in the signal ratio in the repeat runs, not every such curve was filed as active; the % refers to the signal ratio). The gist of the method: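 ER-beta-UAS-bla HEK293T cells in 2% charcoal-stripped FBS medium treated with compound plus 1nM final 17-beta-estradiol for 16 hr at 37C. Beta-lactamase reporter read by FRET substrate fluorescence after 2 hours at room temperature.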
On the technique in general: qHTS replaces the single test concentration by a dilution series.

The nature of assay [2]: qHTS assay to identify small molecule agonists of the estrogen receptor beta (ER-beta) signaling pathway - cell viability counter screen (AID 1259380). Also: nearly all actives have a fitted effect of over 30% in size. Also: potency is read from the fitted curve at half-maximal effect. The gist of the method: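 CellTiter-Glo read, 30 min RT, same wells as bla assay; cells ER-beta-UAS-bla HEK293T; 16 hr compound, 37C; medium 2% charcoal-stripped FBS.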
The nature of assay [3]: qHTS assay to identify small molecule antagonists of the estrogen receptor beta (ER-beta) signaling pathway - cell viability counter screen (AID 1259382). Also: nearly all actives have a fitted effect of over 55% in size. Also: potency is read from the fitted curve at half-maximal effect. The gist of the method:
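In this multiplexed counter screen, cells were seeded at 2,000 per well in medium with 2% charcoal-stripped FBS and incubated 6 hr before compound and 1nM final E2 were added. Sixteen hours later, ATP-based luminescence reported viability.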

Assay [4] addresses Estrogen receptor (Homo sapiens) (UniProt P03372). Description: qHTS assay to identify small molecule agonists of the estrogen receptor alpha (ER-alpha) signaling pathway in the presence of an antagonist (AID 1259383; calls by dose curve; also: top concentration of the series differs between compounds; nearly all actives have a fitted effect of over 15% in size). The gist of the method: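 Stably transfected VM7Luc4E2 reporter cells, kept 5 days in charcoal-stripped serum, received ICI-182,780 at 10.0nM final before compound addition. Following 22hr incubation at 37C and 5% CO2, luciferase signal was read by luminescence.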

Assay [5] in a line: qHTS assay to identify small molecule agonists or antagonists of the thyroid stimulating hormone receptor (TSHR) signaling pathway - wild type cell line counter screen (AID 1259384; calls by dose curve). The gist of the method:
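Wild-type Hek293 cells, 800/well, 18 h at 37C, then compound with Ro20-1724 for 30 min RT. cAMP by HTRF (cAMP-d2/anti-cAMP cryptate), 1 h RT, fluorescence read. 15 concentrations, triplicates.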

Assay [6] concerns the target Thyrotropin receptor (Homo sapiens) (UniProt P16473). The assay can be described thus: qHTS assay to identify small molecule antagonists of the thyroid stimulating hormone receptor (TSHR) signaling pathway (AID 1259385; calls by dose curve; also: nearly all actives have a fitted effect of over 20% in size). The method, boiled down: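 TSHR-HEK293 cells (800/well) plated 18 h, then compounds with Ro20-1724 and TSH at 1.5 ng/mL final, 30 min at room temperature. cAMP quantified by HTRF (cAMP-d2/anti-cAMP-cryptate, 1 h); 15 concentrations in triplicate.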

The nature of assay [7]: qHTS assay to identify small molecule agonists of the estrogen receptor alpha (ER-alpha) signaling pathway in the presence of an antagonist - cell viability counter screen (AID 1259386).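 Also: cells exposed to compounds for 22 h at 37 °C before the viability read; nearly all actives have a fitted effect of over 30% in size.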 Also: potency is read from the fitted curve at half-maximal effect. The method, boiled down:
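Viability counter screen using VM7Luc4E2 (full-length ER-alpha, four ERE-luciferase). The cells were treated with compounds alongside ICI-182,780 10.0nM for 22hr, and live-cell protease fluorescence was quantified with CellTiter-Fluor.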

Assay [8] concerns the target Progesterone receptor (Homo sapiens) (UniProt P06401). The assay can be described thus: qHTS assay to identify small molecule agonists of the progesterone receptor (PR) signaling pathway (AID 1346784; calls by dose curve; also: nearly all actives have a fitted effect of over 30% in size). The gist of the method: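 Using charcoal-stripped serum (2%) to limit endogenous steroids, PR-UAS-bla HEK 293T cells received compounds for 16 hr at 37C after 6 hr plating; beta-lactamase FRET fluorescence was recorded following 2 hr substrate loading at room temperature.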

The nature of assay [9]: qHTS assay to identify small molecule antagonists of the progesterone receptor (PR) signaling pathway - cell viability counter screen (AID 1346798). Also: series mostly up to about 92 µM; nearly all actives have a fitted effect of over 50% in size. The gist of the method: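 ATP content as viability readout: CellTiter-Glo luminescence, 30 min room temperature, in PR-UAS-bla HEK293T cells after 16 hr compound/R5020 treatment at 37C and 5% CO2.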
A short description of assay [10]: qHTS assay to identify small molecule agonists of the progesterone receptor (PR) signaling pathway - cell viability counter screen (AID 1346799; calls by dose curve; also: nearly all actives have a fitted effect of over 45% in size). The method, boiled down:
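Cytotoxicity in PR-bla HEK293T cells: 16 h compound, 37C; CellTiter-Glo added post-FRET read; luminescence after 30 min RT.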

Assay [11] can be described thus: qHTS assay to identify small molecule antagonists of the TGF-beta/Smad signaling pathway - cell viability counter screen (AID 1346824). Also: nearly all actives have a fitted effect of over 50% in size. The gist of the method:
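SBE-bla HEK 293T cells, incubated overnight, then compound plus 0.25 ng/mL TGF-beta1 (stock added) for 5 hr at 37 C. Viability was read in the same wells by CellTiter-Glo luminescence after 30 min at room temperature.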

A short description of assay [12]: qHTS assay to identify small molecule agonists of the TGF-beta/Smad signaling pathway - cell viability counter screen (AID 1346829). Also: top concentration of the series differs between compounds; nearly all actives have a fitted effect of over 45% in size. The method, boiled down: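 HEK 293T SBE-bla line, 5 hr compound exposure at 37 C, multiplexed CellTiter-Glo viability read by luminescence.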
A short description of assay [13]: qHTS assay to identify small molecule agonists of the TGF-beta/Smad signaling pathway (AID 1346859; active = well fitted activation curve with a large enough effect in the signal ratio in the repeat runs, not every such curve was filed as active; the % refers to the signal ratio; also: series mostly up to about 77 µM). The method, boiled down: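 Stable Smad binding element-beta-lactamase HEK 293T cells; 5 hr compound exposure at 37 C under 5% CO2; 2 hr room-temperature substrate step; fluorescence excited at 405 nm, collected at 460 nm and 530 nm.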
Assay [14] addresses Thyrotropin-releasing hormone receptor (Homo sapiens) (UniProt P34981). Description: qHTS assay to identify small molecule antagonists of the thyrotropin-releasing hormone receptor (TRHR) signaling pathway (AID 1346877; active = well fitted inhibition curve with a large enough effect in the repeat runs, not every such curve was filed as active; also: series mostly up to about 51 µM). The method, boiled down:
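Following an 18 h incubation at 37 °C and a 2 h calcium dye load, TRHR-HEK293 cells were exposed to compound (5 min, room temperature) and challenged with TRH, 1 nM final.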

For assay [15] the target is unchanged. The assay can be described thus: qHTS assay to identify small molecule agonists of the thyrotropin-releasing hormone receptor (TRHR) signaling pathway (AID 1346891; calls by dose curve;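 also: HEK293 cells expressing TRHR with calcium dye readout; series mostly up to about 58 µM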). The gist of the method:
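In 1536-format, 1500 TRHR-Hek293 cells per well grew 18 h, took up calcium dye for 2 h at 37 °C, received compound, and were read kinetically; 15-point titrations, triplicates.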

Assay [16] can be described thus: qHTS assay to identify small molecule agonists of the androgen receptor (AR) signaling pathway in the presence of an antagonist - cell viability counter screen (AID 1259379). Also: nearly all actives have a fitted effect of over 25% in size. Also: potency is read from the fitted curve at half-maximal effect. The method, boiled down:
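Seed MDA-kb2 at 3,000 cells/well; incubate 5 hr, 37C, 0% CO2. Add nilutamide to 3.0uM final, then pin compounds at 15 concentrations. Incubate 16 hr. Add CellTiter-Fluor at 15 hr, read fluorescence after 1 hr.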

Assay [17] has as its target Progesterone receptor (Homo sapiens) (UniProt P06401). The assay can be described thus: qHTS assay to identify small molecule antagonists of the progesterone receptor (PR) signaling pathway (AID 1346795; active = well fitted inhibition curve with a large enough effect in the signal ratio in the repeat runs, not every such curve was filed as active; the % refers to the signal ratio; also: potency is read from the fitted curve at half-maximal effect). The method, boiled down: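 Inhibition of R5020-induced (1 nM final) beta-lactamase reporter signal in PR-UAS-bla HEK293T cells was scored by FRET fluorescence after overnight (16 hr) compound treatment.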

Assay [18] can be described thus: Human pregnane X receptor (PXR) small molecule agonists, qHTS cell viability counter screen (AID 1346977). Also: nearly all actives have a fitted effect of over 50% in size. Also: potency is read from the fitted curve at half-maximal effect. The method, boiled down:
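Readout is CellTiter-Fluor fluorescence from PXR-Luc HepG2 cells. Plated cells rested 5hr, then were treated with compounds for 24hr at 37C and 5% CO2, with reagent present during the last hour.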

Assay [19] deals with Androgen receptor (Homo sapiens) (UniProt P10275). The assay can be described thus: qHTS assay to identify small molecule agonists of the androgen receptor (AR) signaling pathway in the presence of an antagonist (AID 1259381; calls by dose curve; also: nearly all actives have a fitted effect of over 15% in size). The gist of the method: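 Test compounds at 15 concentrations were incubated for 16hr with MDA-kb2 reporter cells in presence of 3.0uM nilutamide (final). Signal: ONE-Glo luciferase luminescence.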
Sequence of Androgen receptor (Homo sapiens) (P10275 whole entry, looked up): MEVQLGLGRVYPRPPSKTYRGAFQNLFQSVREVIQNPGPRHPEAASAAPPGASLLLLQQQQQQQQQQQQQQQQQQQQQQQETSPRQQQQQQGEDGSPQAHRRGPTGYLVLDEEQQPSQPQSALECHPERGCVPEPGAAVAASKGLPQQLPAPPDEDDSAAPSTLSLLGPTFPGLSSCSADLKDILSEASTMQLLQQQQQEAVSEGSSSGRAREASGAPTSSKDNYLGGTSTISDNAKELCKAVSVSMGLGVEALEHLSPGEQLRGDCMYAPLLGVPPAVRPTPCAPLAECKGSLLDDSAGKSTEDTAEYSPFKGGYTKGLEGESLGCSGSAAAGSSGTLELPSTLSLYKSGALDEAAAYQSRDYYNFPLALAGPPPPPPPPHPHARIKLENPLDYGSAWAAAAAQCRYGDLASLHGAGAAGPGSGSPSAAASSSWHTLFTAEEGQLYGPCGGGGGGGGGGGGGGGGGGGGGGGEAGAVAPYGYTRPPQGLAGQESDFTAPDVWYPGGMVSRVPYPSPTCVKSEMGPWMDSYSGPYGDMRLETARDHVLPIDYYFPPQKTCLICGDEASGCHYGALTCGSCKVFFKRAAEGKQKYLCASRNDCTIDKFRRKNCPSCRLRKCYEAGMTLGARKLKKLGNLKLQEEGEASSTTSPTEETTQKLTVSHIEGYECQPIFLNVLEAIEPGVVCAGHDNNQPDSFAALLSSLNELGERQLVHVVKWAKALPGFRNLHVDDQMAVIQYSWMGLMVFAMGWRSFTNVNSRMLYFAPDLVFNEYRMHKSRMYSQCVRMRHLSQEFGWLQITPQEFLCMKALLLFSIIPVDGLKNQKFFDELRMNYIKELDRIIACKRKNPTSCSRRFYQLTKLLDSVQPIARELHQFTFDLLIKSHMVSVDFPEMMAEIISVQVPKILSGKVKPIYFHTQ

Sequence of Estrogen receptor (Homo sapiens) (P03372 whole entry, looked up): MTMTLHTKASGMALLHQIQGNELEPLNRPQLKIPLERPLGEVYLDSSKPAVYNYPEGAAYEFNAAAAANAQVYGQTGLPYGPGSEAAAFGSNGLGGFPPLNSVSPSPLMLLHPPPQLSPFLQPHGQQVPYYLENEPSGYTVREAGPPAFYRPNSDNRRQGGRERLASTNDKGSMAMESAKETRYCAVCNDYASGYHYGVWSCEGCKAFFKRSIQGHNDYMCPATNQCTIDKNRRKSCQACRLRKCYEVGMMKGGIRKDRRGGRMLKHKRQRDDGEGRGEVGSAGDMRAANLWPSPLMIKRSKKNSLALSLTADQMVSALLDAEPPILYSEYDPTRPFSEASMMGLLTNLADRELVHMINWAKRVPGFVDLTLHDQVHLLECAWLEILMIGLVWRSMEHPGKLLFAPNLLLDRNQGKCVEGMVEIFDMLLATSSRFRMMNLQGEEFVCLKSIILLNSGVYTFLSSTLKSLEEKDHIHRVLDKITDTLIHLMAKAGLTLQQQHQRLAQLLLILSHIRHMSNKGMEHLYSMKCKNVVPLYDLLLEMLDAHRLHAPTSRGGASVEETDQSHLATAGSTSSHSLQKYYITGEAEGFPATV
Sequence of Thyrotropin receptor (Homo sapiens) (P16473 whole entry, looked up): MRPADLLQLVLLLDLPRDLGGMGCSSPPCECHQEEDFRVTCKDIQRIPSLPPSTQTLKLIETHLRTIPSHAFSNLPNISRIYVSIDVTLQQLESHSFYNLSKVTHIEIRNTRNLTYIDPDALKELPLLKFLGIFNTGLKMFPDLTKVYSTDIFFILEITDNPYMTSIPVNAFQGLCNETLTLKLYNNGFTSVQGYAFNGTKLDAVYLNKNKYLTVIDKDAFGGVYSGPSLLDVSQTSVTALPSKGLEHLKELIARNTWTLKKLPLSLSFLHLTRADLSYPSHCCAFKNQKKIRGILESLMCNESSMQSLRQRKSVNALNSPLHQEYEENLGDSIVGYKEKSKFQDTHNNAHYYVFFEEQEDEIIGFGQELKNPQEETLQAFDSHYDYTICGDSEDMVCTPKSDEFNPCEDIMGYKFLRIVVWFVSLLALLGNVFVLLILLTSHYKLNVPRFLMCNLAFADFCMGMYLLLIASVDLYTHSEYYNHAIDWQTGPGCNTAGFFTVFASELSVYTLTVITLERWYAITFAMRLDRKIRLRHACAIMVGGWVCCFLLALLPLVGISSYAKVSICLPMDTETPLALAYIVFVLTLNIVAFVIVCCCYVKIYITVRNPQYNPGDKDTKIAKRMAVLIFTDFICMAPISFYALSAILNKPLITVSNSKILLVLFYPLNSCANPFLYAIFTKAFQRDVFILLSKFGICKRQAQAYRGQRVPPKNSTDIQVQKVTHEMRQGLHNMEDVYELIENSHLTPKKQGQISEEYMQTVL
Sequence of Progesterone receptor (Homo sapiens) (P06401 whole entry, looked up): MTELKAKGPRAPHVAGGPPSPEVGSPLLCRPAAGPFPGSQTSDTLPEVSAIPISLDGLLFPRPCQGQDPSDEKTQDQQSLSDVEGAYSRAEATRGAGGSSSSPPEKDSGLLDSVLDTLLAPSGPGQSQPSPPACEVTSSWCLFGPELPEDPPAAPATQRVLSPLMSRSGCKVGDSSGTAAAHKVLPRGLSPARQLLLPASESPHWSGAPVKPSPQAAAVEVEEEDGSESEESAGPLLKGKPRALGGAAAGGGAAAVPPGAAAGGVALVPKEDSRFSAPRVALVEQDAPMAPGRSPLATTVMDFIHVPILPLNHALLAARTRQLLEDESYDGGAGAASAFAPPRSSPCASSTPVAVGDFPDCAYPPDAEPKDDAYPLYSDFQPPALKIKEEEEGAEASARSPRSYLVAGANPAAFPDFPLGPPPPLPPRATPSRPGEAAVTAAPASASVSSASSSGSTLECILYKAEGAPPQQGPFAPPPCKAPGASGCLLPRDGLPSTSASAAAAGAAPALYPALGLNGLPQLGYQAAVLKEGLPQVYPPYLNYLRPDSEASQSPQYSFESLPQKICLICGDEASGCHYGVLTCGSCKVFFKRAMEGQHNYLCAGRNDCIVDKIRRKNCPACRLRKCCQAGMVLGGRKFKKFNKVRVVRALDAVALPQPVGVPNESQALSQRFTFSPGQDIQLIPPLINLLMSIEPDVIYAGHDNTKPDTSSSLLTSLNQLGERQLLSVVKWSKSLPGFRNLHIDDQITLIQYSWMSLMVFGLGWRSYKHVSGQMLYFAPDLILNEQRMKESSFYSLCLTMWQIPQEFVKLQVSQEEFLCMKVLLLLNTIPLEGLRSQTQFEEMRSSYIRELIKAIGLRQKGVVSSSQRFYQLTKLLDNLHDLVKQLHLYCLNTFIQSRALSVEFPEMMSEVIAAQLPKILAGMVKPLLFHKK
Sequence of Thyrotropin-releasing hormone receptor (Homo sapiens) (P34981 whole entry, looked up): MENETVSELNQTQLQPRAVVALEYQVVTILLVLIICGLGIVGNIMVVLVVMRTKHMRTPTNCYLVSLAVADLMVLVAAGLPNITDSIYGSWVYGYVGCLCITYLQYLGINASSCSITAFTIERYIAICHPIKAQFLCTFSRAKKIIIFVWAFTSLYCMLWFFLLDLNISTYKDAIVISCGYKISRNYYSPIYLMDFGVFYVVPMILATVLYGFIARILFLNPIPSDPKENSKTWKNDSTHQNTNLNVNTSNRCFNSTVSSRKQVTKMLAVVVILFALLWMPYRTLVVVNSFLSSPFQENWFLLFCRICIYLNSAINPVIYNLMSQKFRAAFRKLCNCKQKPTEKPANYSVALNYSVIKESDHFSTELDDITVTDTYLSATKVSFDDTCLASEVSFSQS
Sequence of Estrogen receptor beta (Homo sapiens) (Q92731 whole entry, looked up): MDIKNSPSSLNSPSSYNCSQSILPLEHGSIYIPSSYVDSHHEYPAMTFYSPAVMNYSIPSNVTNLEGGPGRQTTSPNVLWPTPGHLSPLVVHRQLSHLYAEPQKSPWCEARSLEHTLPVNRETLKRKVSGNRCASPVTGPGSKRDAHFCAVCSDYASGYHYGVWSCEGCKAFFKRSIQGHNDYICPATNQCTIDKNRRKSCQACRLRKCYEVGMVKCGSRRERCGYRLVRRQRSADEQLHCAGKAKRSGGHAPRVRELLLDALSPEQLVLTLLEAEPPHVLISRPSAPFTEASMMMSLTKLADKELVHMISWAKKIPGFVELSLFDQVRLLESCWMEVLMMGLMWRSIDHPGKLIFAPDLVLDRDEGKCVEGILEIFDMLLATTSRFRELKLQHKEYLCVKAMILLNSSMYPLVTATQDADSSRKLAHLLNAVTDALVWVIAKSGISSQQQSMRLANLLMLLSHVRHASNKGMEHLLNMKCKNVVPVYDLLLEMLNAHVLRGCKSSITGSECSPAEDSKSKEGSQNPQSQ

Consider `CC(=O)Oc1cc2c(s1)CCN(C(C(=O)C1CC1)c1ccccc1F)C2` (stereo unspecified), for which the Potency entry in assay [1], in assay [2], in assay [3], in assay [4], in [6] and in [7] was “inactive” throughout. Further, the Potency entry in assay [8], in [9], in assay [10], in assay [11], in [12] and in assay [13] was “inactive” throughout. In addition, the Potency entry in assay [14] is “inactive”. For the same compound, the outcome in assay [5] and in assay [15] was inactive.

Consider `Cc1ccc(C(C)C)cc2c(C)ccc1-2`, for which the Potency entry in assay [1], in assay [16], in assay [4], in [6], in assay [7] and in assay [8] was “inactive” throughout. For the same compound, the Potency entry in assay [17], in assay [9], in [10], in assay [11], in assay [12] and in assay [13] was “inactive” throughout. For the same compound, the Potency entry in assay [14] and in assay [18] was “inactive” throughout. The outcome in assay [5] and in [15] was inactive.

Regarding `CCCCCc1ccc(Cl)cc1`, the Potency result in assay [16], in [2], in assay [4], in [6], in assay [7] and in assay [8] was “inactive” each time. The Potency result in assay [17], in assay [9], in assay [10], in assay [11], in assay [12] and in assay [13] was “inactive” in each case. The Potency entry in assay [14] was “inactive”. Besides, the compound was called inactive in assay [5] and in [15].

Consider `CCC(CC)(CC(=O)Nc1cccc(/C=C/c2nc(C3CCC3)cs2)c1)C(=O)O`, for which the Potency result in [16], in [7], in assay [8], in assay [9], in assay [11] and in [13] was “inactive” throughout. Besides, the Potency result in assay [14] and in assay [18] was “inactive” in each case. Moreover, in assay [2], the Potency was 7.5 µM (active). Further, in [15], the outcome was inactive.

In the case of `c1cnccn1`, the Potency result in [16], in assay [2], in assay [4], in assay [6], in assay [7] and in assay [8] was “inactive” throughout. Also, the Potency result in assay [17], in assay [9], in [10], in assay [11], in [12] and in assay [14] was “inactive” throughout. Also, the Potency entry in assay [18] was “inactive”. The result in assay [5] and in assay [15] was inactive.

Consider `CCCCCC(C)OC(=O)COc1ccc(Cl)c2cccnc12` (stereo unspecified), for which the Potency result in [16], in assay [4], in [6], in assay [7], in assay [8] and in [9] was “inactive” in each case. Further, the Potency result in [11], in assay [12], in assay [13] and in assay [14] was “inactive” each time. The Potency in [2] and in assay [17] was 54.5 µM (active) each time. The compound was classed as inactive in [5] and in assay [15].

Consider `CC1(C)[C@@H](O)CC[C@]2(C)[C@H]3C(=O)C=C4[C@@H]5C[C@@](C)(C(=O)O)CC[C@]5(C)CC[C@@]4(C)[C@]3(C)CC[C@@H]12`, for which the Potency entry in [16], in assay [3], in assay [4], in assay [7], in assay [9] and in assay [11] was “inactive” throughout. For the same compound, the Potency result in [12], in assay [14] and in assay [18] was “inactive” throughout. Besides, the result in assay [19] and in assay [5] was inactive. Moreover, in assay [17], the Potency is 60.4 µM (active).

In the case of `O=C1CCc2ccc(OCCCCN3CCN(c4cccc(Cl)c4Cl)CC3)cc2N1`, the Potency in assay [16] was 26.6 µM (active); in assay [2], 10.6 µM (active); in assay [3], 33.5 µM (active); in assay [7], 29.8 µM (active); in assay [18] it was 16.8 µM (active). For the same compound, the compound was classed as inactive in assay [5] and in assay [15]. Besides, the Potency entry in assay [6] and in [14] was “inactive” throughout.
